Compounds without any hit were thinned out: in the full panel of roughly 79,000, 15% have a hit. Unmarked numbers belong to inactive results. Calls of active or inactive are those of the source. Cut-off read from the data, not from the text of the source: active = growth inhibition above about 70%; inactive = the rest.

Assay [1] is described as follows: NCI Yeast Anticancer Drug Screen. Data for the rad50 strain (AID 155).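 Note: 0% = growth of vehicle-only cultures of the same strain.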 The conditions noted are these: S. cerevisiae rad50 strain growth inhibition; at 50.0 µM; hits give high values. In outline: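 Growth of the mutant yeast was measured after compound exposure and referenced to vehicle-treated cultures.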
A short description of assay [2]: NCI Yeast Anticancer Drug Screen. Data for the mec2-1 strain (AID 157). The conditions noted are these: S. cerevisiae mec2-1 strain, at 50.0 µM, hits give high values. In outline:
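Readout is yeast growth inhibition, normalised to vehicle-treated controls, in the mec2-1 strain exposed to compound.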

Assay [3] is described as follows: NCI Yeast Anticancer Drug Screen. Data for the sgs1 mgt1 strain (AID 161).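 Note: 0% = growth of cultures given vehicle only.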 The following applies: S. cerevisiae sgs1 mgt1 strain, at 50.0 µM, hits give high values. Summed up:
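Growth of a repair-deficient yeast mutant was monitored after compound treatment and expressed as inhibition relative to vehicle-treated cultures.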

Assay [4] is described as follows: NCI Yeast Anticancer Drug Screen. Data for the cln2 rad14 strain (AID 165).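 Note: 0% = growth equal to vehicle treated cultures.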 The following applies: S. cerevisiae cln2 rad14 strain, at 50.0 µM, hits give high values. Summed up:
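Relative to vehicle controls, growth inhibition of compound-treated cln2 rad14 yeast was recorded.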

Assay [5] in a line: NCI Yeast Anticancer Drug Screen. Data for the bub3 strain (AID 167). The conditions noted are these: S. cerevisiae bub3 mutant strain, at 50.0 µM, hits give high values. In outline:
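Whole-cell yeast assay. The mutant strain was incubated with compounds, and growth inhibition was determined by comparison with vehicle-treated cells.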

A short description of assay [6]: NCI Yeast Anticancer Drug Screen. Data for the mlh1 rad18 strain (AID 175). The following applies: S. cerevisiae mlh1 rad18 strain growth inhibition; at 50.0 µM; hits give high values. In outline:
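Test agents were incubated with a yeast strain of defined genotype (DNA damage repair defect). Inhibition of growth was derived by comparison with vehicle-exposed cultures.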

With `C=CS(=O)(=O)c1ccc(NC(=O)Nc2ccc(Cl)cc2)cc1`, the growth inhibition in assay [1] was -0.55%; in assay [2] it was 1.7%; in assay [3], -8.8%; in assay [4], 12.8%; in assay [5], 1.25%; in assay [6] it was 5.85%.

As for `OCc1cc2ccccc2c2c3c(ccc12)OCO3`, the growth inhibition in assay [1] was 39.9%; in assay [2] it was 4.6%; in assay [3], 20.7%; in assay [4] it was -37.9%; in assay [5] it was -1.05%; in assay [6], 15.9%.

Take `Cc1ccc(NC(=S)NCC2CCCO2)cc1C` (stereo not given): the growth inhibition in assay [1] is 9%; in assay [2] it was 7.2%; in assay [3] it was 10.6%; in assay [4], 8.85%; in assay [5] it was 19.4%; in assay [6] it was 14.7%.

As to `CN(CN(C)/N=C/c1cccc([N+](=O)[O-])c1)/N=C\c1cccc([N+](=O)[O-])c1`, the growth inhibition was -0.05% in assay [1]; -11.6% in assay [2]; -2.9% in assay [3]; -40.9% in assay [4]; 4.95% in assay [5]; -14.3% in assay [6].

`COc1ccc2nc3cc(Cl)ccc3c(NCCCC3CCCN4CCCCC34)c2c1` (stereo not given): the growth inhibition in assay [1] is 50%; in assay [2], 40.5%; in assay [3] it was 2%; in assay [4], 6.15%; in assay [5] it was 11.7%; in assay [6], 38.4%.

On to `COc1cc([C@@H]2OC(=O)C3C2C(=O)O[C@H]3c2ccc(O)c(OC)c2)ccc1O` (stereo not given in full), for which the growth inhibition is 7.55% in assay [1]; 14.2% in assay [2]; 9.25% in assay [3]; 17.4% in assay [4]; 0.55% in assay [5]; 24.2% in assay [6].

As to `CN1Cc2cc3c(cc2-c2ccccc21)OCO3`, the growth inhibition was -23.7% in assay [1]; -35.7% in assay [2]; -44.9% in assay [3]; 6.4% in assay [4]; -36.5% in assay [5]; -35.6% in assay [6].

On to `Cc1ccc(-c2nnc(-c3cccc4ccccc34)o2)cc1`, for which the growth inhibition in assay [1] is 1.85%; in assay [2], -31.9%; in assay [3] it was 0.75%; in assay [4], 4.1%; in assay [5], -44.1%; in assay [6], -8.05%.

`COc1ccc(C)cc1NS(=O)(=O)c1ccccc1`: the growth inhibition is -7.45% in assay [1]; -33.4% in assay [2]; -8.2% in assay [3]; -12.5% in assay [4]; -9.65% in assay [5]; 10.4% in assay [6].

As for `O=C(Nc1ccccc1Cl)Oc1ccc(Cl)cc1Cc1ccccc1`, the growth inhibition in assay [1], in assay [2], in assay [3], in assay [4], in assay [5] and in assay [6] was 99.7% (active) each time.

Take `O=C(CC12C3C4C1C1C2C3C41CC(=O)NO)NO` (stereo not given): the growth inhibition was -28.8% in assay [1]; -28.1% in assay [2]; -29.2% in assay [3]; 11.9% in assay [4]; -19.9% in assay [5]; -10.9% in assay [6].

For `CCCCCCCCCCCCCCCCCCNC(=O)N1CCCCC1C` (stereo not given), the growth inhibition in assay [1] is 10.2%; in assay [2] it was -3.9%; in assay [3] it was -14.7%; in assay [4], -24.1%; in assay [5] it was -3.9%; in assay [6], 14.3%.

Regarding `CCC1CCC(=O)NC1=O` (stereo not given), the growth inhibition in assay [1] is -10.3%; in assay [2], -1.15%; in assay [3] it was 11.7%; in assay [4] it was -7.75%; in assay [5], -9.6%; in assay [6], 1.5%.

Take `CCCCCCCCCCCCC(F)C(=O)OCC1OC(n2cc(C)c(=O)[nH]c2=O)CC1N=[N+]=[N-]` (stereo not given): the growth inhibition is 3.25% in assay [1]; -15.7% in assay [2]; 36.4% in assay [3]; -14.8% in assay [4]; 10.7% in assay [5]; 14.8% in assay [6].

Turning to `C=C(Br)CN(C(C)=O)C1CCCCC1`, the growth inhibition is -9.2% in assay [1]; -10.7% in assay [2]; 8.05% in assay [3]; 18.6% in assay [4]; 15% in assay [5]; 26.8% in assay [6].

For `CCCCOC(=O)OCCOCCOC(=O)OCCCC`, the growth inhibition was -7.75% in assay [1]; 3.1% in assay [2]; 2.6% in assay [3]; -70.8% in assay [4]; -9.2% in assay [5]; 0.35% in assay [6].

`CCOC(=O)CNCc1cccc(Cl)c1`: the growth inhibition is 5.15% in assay [1]; 28.4% in assay [2]; 15.4% in assay [3]; -0.8% in assay [4]; 28.1% in assay [5]; 24.2% in assay [6].

`Cc1cc(N(CCC#N)CCC#N)ccc1/C=C1N=C(/C=C\c2ccccc2)N(NC(=O)CC(=O)Nc2ccccc2Cl)C\1=O`: the growth inhibition in assay [1] is 14.6%; in assay [2], -0.8%; in assay [3], 1.55%; in assay [4], 11.3%; in assay [5] it was 2.8%; in assay [6], 5.05%.

Take `CC(=O)Nc1ccc(C=O)cc1[N+](=O)[O-]`: the growth inhibition was 14.2% in assay [1]; 33.3% in assay [2]; 4.05% in assay [3]; -12.8% in assay [4]; -0.6% in assay [5]; 13.4% in assay [6].

Turning to `c1ccc(N=C2N=c3ccccc3=C2c2c(Nc3ccccc3)[nH]c3ccccc23)cc1`, the growth inhibition is 20.4% in assay [1]; 5.5% in assay [2]; -4.35% in assay [3]; -27.1% in assay [4]; -4.7% in assay [5]; 17.6% in assay [6].

On to `Cc1cc(C)c(C2[C@H]3C(=O)N(c4ccc(Cc5ccc(N6C(=O)[C@@H]7ON(c8ccccc8)C(c8c(C)cc(C)cc8C)[C@@H]7C6=O)cc5)cc4)C(=O)[C@H]3ON2c2ccccc2)c(C)c1` (stereo not given in full), for which the growth inhibition is 27.6% in assay [1]; 31.8% in assay [2]; 19.8% in assay [3]; 25.2% in assay [4]; 29.4% in assay [5]; 24.2% in assay [6].

Take `CCN(CC)C(=O)c1ccccc1C`: the growth inhibition was 17.2% in assay [1]; -2.65% in assay [2]; -9.7% in assay [3]; 6.7% in assay [4]; -3.85% in assay [5]; 0.45% in assay [6].

As to `N#CC(CN1CCOCC1)[N+](=O)[O-]` (stereo not given), the growth inhibition in assay [1] was -2.2%; in assay [2], -4.6%; in assay [3] it was -14.2%; in assay [4], -24.6%; in assay [5], 16.6%; in assay [6] it was -13.6%.

As to `O=C(Nc1cccc2c1C(=O)c1cc(Cl)ccc1C2=O)c1ccccc1`, the growth inhibition in assay [1] was -2.7%; in assay [2] it was 0.1%; in assay [3] it was 4%; in assay [4], -38.9%; in assay [5], 5%; in assay [6], -2.3%.

Regarding `O=C1CCc2ccccc21`, the growth inhibition in assay [1] was -26.6%; in assay [2], -10.5%; in assay [3], -15%; in assay [4], 15.1%; in assay [5], 3.25%; in assay [6], 7.75%.

On to `O=C(O)c1nc(-c2ccccc2)[nH]c1C(=O)O`, for which the growth inhibition in assay [1] is 20.5%; in assay [2], 5.6%; in assay [3], 12.8%; in assay [4], -15.8%; in assay [5], 30.6%; in assay [6], 24.4%.

With `COC(=O)c1ccccc1OC(=S)N(C)C`, the growth inhibition in assay [1] was -8.75%; in assay [2], -11.4%; in assay [3] it was -8.45%; in assay [4] it was -29.1%; in assay [5], 0.75%; in assay [6] it was -17.4%.

On to `COc1ccc(NC(C)=O)cc1C1CCC(=O)N1` (stereo not given), for which the growth inhibition in assay [1] was 12.2%; in assay [2], 7.25%; in assay [3], -1.65%; in assay [4], 10.1%; in assay [5], -19%; in assay [6], -23.6%.

For the compound `COC(=O)c1nnn(-c2cccc(Cl)c2)c1N`, the growth inhibition in assay [1] is 3.7%; in assay [2], -6.1%; in assay [3] it was -0.25%; in assay [4], 15.7%; in assay [5], -26.9%; in assay [6], 20.4%.

In the case of `Cc1ccc2[nH]c(C)c(C(=O)c3ccncc3)c2c1`, the growth inhibition in assay [1] is -2.75%; in assay [2] it was -15.4%; in assay [3], 4.15%; in assay [4], -8.35%; in assay [5], -10.7%; in assay [6], -9.45%.

For the compound `CC(=O)OC1(C#N)CC2OC1C1N=NN(C(=O)OC(C)(C)C)C21` (stereo not given), the growth inhibition in assay [1] was 18.2%; in assay [2], 2.15%; in assay [3], 4.8%; in assay [4], 21.8%; in assay [5] it was 16.1%; in assay [6], 19.2%.

Consider `COC(=O)[C@H]1C=C[C@H](OC2OC(COC(C)=O)C(OC(C)=O)C(OC(C)=O)C2OC(C)=O)n2c(=O)n(-c3ccccc3)c(=O)n21` (stereo not given in full), for which the growth inhibition is 8.3% in assay [1]; 14% in assay [2]; -1.25% in assay [3]; 5.5% in assay [4]; 15.8% in assay [5]; -48% in assay [6].

Regarding `CNC(=S)NC(=S)N(C)C`, the growth inhibition in assay [1] is -1.15%; in assay [2] it was -29.9%; in assay [3], 35.2%; in assay [4], -25.8%; in assay [5], -35.2%; in assay [6] it was 35.9%.

Consider `CN(C)N1C(=O)c2ccccc2NC1c1ccccc1` (stereo not given), for which the growth inhibition in assay [1] is -19.2%; in assay [2], -1.35%; in assay [3], 29.6%; in assay [4], 2%; in assay [5], 18.9%; in assay [6], 5.15%.

As to `N#Cc1c2c(c(=S)n(-c3ccc(Cl)cc3)c1N)CCCC2`, the growth inhibition in assay [1] was -4.4%; in assay [2], -3.35%; in assay [3], -5.8%; in assay [4], 1.75%; in assay [5], 6.85%; in assay [6] it was -7.2%.

For the compound `CCOc1cccc(N)c1`, the growth inhibition in assay [1] was -69.2%; in assay [2], -20.7%; in assay [3], -55.5%; in assay [4], -51%; in assay [5] it was -41.7%; in assay [6], -80.2%.

In the case of `CC(C)(C)C(=O)CC(=O)C(C)(C)C.CC(C)(C)C(=O)CC(=O)C(C)(C)C.CC(C)(C)C(=O)CC(=O)C(C)(C)C.[Co]`, the growth inhibition is -10.1% in assay [1]; -8.95% in assay [2]; 21.4% in assay [3]; 16% in assay [4]; -0.6% in assay [5]; 0.15% in assay [6].

For `O=C(O)c1ccccc1C(=O)OCC1CCCc2ccccc21` (stereo not given), the growth inhibition in assay [1] is 11.7%; in assay [2], 45.7%; in assay [3], 41.5%; in assay [4], -100%; in assay [5] it was 43.5%; in assay [6], 46%.

Take `COc1ccc(C)cc1N`: the growth inhibition in assay [1] was 19.2%; in assay [2], -5.3%; in assay [3], -1.15%; in assay [4], 24.4%; in assay [5] it was -3.2%; in assay [6] it was 24.4%.

Take `NC(=O)c1nsc(-c2ccc([N+](=O)[O-])cc2)c1N`: the growth inhibition is -10.8% in assay [1]; 0.9% in assay [2]; -1.8% in assay [3]; 30.6% in assay [4]; -17.8% in assay [5]; -3.7% in assay [6].

(Values after PubChem BioAssay (NCI).)
